For test [1], the target named is Estrogen receptor (Homo sapiens) (UniProt P03372). The test is described as follows: qHTS assay for small molecule antagonists of estrogen receptor alpha signaling (AID 588513; active means well fitted curve in the direction sought with a large enough effect in the signal ratio, with a control signal flat, not every such curve was filed as active; the % refers to the signal ratio; further: on the % scale 0 is the no-effect control and ±100 the full control effect). The gist of the method: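 Fluorescence from CCF4 substrate after 2 h at room temperature gave reporter activity; cells had been exposed to compound and 0.5nM 17-beta-estradiol for 18 h at 37 C. Hill-equation fitting yielded IC50 and maximal response.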
Sequence of Estrogen receptor (Homo sapiens) (P03372 whole entry, looked up): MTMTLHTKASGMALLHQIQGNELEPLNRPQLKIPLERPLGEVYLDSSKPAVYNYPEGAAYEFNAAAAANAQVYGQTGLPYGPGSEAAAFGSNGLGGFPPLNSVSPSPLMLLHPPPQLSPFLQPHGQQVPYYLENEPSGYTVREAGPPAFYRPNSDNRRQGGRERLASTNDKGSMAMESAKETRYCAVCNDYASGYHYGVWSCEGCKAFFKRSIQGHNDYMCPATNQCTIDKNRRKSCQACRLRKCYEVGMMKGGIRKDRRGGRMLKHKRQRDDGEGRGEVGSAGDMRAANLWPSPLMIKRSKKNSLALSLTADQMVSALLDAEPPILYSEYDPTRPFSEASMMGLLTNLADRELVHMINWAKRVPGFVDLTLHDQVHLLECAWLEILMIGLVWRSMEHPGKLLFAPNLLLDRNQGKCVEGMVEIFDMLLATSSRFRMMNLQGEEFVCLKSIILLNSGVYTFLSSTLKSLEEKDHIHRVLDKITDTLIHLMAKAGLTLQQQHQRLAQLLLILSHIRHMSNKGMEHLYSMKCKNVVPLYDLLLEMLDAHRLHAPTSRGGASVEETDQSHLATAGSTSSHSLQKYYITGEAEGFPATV
For orientation: In qHTS, concentration-response curves come from the screen itself.

Test [2] shares this target. The test is described as follows: qHTS assay for small molecule agonists of estrogen receptor alpha signaling (AID 588514).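 Further: 0% = vehicle only and 100% = reference agonist; nearly all actives have a fitted effect of over 70% in size.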 Put shortly: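 ER-alpha-UAS-bla GripTite HEK 293 cells in medium with 2% charcoal/dextran-treated FBS were treated with compound titrations at 37 C for 18 hrs; beta-lactamase reporter read by CCF4 fluorescence after 2 hrs at RT.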
Test [3] has as its target Glucocorticoid receptor (Homo sapiens) (UniProt P04150). The test is described as follows: qHTS assay for small molecule antagonists of glucocorticoid receptor signaling (AID 588533; active means well fitted inhibition curve with a large enough effect in the signal ratio, with a control signal flat, not every such curve was filed as active; the % refers to the signal ratio; further: on the % scale 0 is the no-effect control and ±100 the full control effect). The gist of the method:
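Antagonist-mode qHTS: compound titrations added to GRE-bla HeLa cells, then dexamethasone 2 nM final; 18 h, 37 C. CCF4 FRET fluorescence normalized to dexamethasone and DMSO; IC50 from Hill fit.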

The target of test [4] is Peroxisome proliferator-activated receptor gamma (Homo sapiens) (UniProt P37231). The test is described as follows: qHTS assay for small molecule agonists of peroxisome proliferator-activated receptor gamma signaling (AID 588536; active means well fitted curve in the direction sought with a large enough effect in the signal ratio, with a control signal flat, not every such curve was filed as active; the % refers to the signal ratio;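 further: 0% = DMSO basal wells and 100% = rosiglitazone at 2 µM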). The gist of the method: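 Test agents, titrated, stimulated HEK293 UAS-bla cells overnight (16 h, 37 C). Substrate CCF4 was then added for two hours at room temperature before fluorescence reading.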
Sequence of Peroxisome proliferator-activated receptor gamma (Homo sapiens) (P37231 whole entry, looked up): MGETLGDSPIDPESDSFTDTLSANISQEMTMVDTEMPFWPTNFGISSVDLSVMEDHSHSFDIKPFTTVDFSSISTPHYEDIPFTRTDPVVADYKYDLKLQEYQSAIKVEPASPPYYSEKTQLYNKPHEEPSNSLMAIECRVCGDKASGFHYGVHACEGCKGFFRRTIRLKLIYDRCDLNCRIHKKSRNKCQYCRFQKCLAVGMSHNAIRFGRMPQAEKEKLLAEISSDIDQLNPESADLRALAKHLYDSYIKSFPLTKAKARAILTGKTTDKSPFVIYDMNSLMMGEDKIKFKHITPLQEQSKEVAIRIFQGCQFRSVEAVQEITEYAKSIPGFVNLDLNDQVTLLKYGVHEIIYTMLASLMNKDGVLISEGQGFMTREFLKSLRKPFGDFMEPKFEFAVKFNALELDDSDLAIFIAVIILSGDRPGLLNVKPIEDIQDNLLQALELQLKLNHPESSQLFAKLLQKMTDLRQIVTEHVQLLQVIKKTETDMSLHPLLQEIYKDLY

Test [5] has the same target. The test is described as follows: qHTS assay for small molecule antagonists of peroxisome proliferator-activated receptor gamma signaling (AID 588537; active means well fitted inhibition curve with a large enough effect in the signal ratio, with a control signal flat, not every such curve was filed as active; the % refers to the signal ratio;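 further: reporter cells co-stimulated with 50 nM rosiglitazone agonist during compound treatment; % of control where 0% means no effect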). The gist of the method: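 Step one: plate 3000 HEK293 UAS-bla cells per well in medium with 1% stripped serum and hold 6-6.5 h at 37 C. Step two: add compound and 50 nM agonist for 16 h. Step three: CCF4 loading, fluorescence read.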

Test [6] deals with Vitamin D3 receptor (Homo sapiens) (UniProt P11473). The test is described as follows: qHTS assay for small molecule antagonists of vitamin D receptor signaling (AID 588541).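 Further: receptor activated by calcitriol during compound treatment; series mostly up to about 77 µM; on the % scale 0 is the no-effect control and ±100 the full control effect.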 Put shortly: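 VDR-UAS-bla HEK293T cells in 2% charcoal-stripped FBS were stimulated with 1-alpha,25-dihydroxyvitamin D3 (3 nM final) plus compound for 16 h at 37 C. The beta-lactamase CCF4 readout was normalized to 50 nM agonist and DMSO, and Hill fits gave IC50.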
Sequence of Vitamin D3 receptor (Homo sapiens) (P11473 whole entry, looked up): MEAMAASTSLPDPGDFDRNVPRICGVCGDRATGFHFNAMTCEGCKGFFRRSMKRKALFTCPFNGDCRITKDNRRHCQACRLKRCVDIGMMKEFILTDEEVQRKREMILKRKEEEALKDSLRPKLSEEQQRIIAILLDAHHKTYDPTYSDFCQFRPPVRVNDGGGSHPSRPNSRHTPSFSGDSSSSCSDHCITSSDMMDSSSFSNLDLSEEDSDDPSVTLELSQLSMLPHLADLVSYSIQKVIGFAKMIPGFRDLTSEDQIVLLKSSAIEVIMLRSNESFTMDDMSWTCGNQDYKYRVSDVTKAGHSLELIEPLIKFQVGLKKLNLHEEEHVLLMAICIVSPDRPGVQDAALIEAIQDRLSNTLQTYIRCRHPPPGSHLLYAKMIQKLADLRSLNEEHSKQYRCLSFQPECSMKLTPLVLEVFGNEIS

The nature of test [7]: qHTS assay for small molecule agonists of retinoid X receptor alpha signaling (AID 588544).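 On activation: 0% = DMSO basal wells and 100% = reference agonist.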 The following applies: HEK293T RXRa-UAS-bla, beta-lactamase reporter, 18 h; 530 nm emission.
For test [8], the target named is Retinoic acid receptor RXR-alpha (Homo sapiens) (UniProt P19793). The description is as above.
Sequence of Retinoic acid receptor RXR-alpha (Homo sapiens) (P19793 whole entry, looked up): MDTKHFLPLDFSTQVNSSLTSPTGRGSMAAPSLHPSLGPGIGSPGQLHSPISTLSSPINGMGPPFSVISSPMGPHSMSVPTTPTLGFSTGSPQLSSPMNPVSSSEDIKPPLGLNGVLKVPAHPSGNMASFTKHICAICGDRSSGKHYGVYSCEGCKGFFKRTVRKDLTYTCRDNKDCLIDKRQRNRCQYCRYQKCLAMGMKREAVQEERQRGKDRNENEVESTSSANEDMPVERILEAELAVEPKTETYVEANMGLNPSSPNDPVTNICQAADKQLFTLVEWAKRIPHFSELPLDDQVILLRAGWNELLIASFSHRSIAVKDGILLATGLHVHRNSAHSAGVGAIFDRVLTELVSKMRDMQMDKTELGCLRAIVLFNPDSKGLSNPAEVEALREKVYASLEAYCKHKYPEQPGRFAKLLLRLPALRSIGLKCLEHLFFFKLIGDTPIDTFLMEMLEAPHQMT
The target of test [9] is Thyroid hormone receptor beta (Homo sapiens) (UniProt P10828). The test is described as follows: qHTS assay for small molecule agonists of thyroid hormone receptor beta signaling (AID 588545). The gist of the method:
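Cells (2500/well) were seeded, incubated 4 hrs at 37 C, dosed with a compound series, incubated 18 hrs, loaded with CCF4 dye for 2 hrs at RT, then read for fluorescence. Data were scaled between DMSO (0%) and 10 nM T3 (100%).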

Test [10] is described as follows: qHTS assay for small molecule antagonists of retinoid X receptor alpha signaling (AID 588546; active means well fitted inhibition curve with a large enough effect in the signal ratio, with a control signal flat, not every such curve was filed as active; the % refers to the signal ratio;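 further: cells stimulated with 9-cis-retinoic acid as agonist; on the % scale 0 is the no-effect control and ±100 the full control effect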). As to conditions: HEK293T RXRa-UAS-bla, beta-lactamase ratio, antagonist mode; measured here: W530 green channel, cytotoxicity proxy. The gist of the method: (§1)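 Beta-lactamase reporter inhibition, read as CCF4 fluorescence ratio (ex 405, em 460/530 nm) after 2 h at RT. HEK293T UAS-bla cells, 2500/well, were stimulated with 9-cis-RA at 500 or 100 nM final alongside test compound for 18 h at 37 C.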

In test [11] the target is Retinoic acid receptor RXR-alpha (Homo sapiens) (UniProt P19793). The test is described as above. As to conditions: HEK293T RXRa-UAS-bla, beta-lactamase ratio, antagonist mode. Put shortly:
as §1

Test [12] concerns the target Thyroid hormone receptor beta (Homo sapiens) (UniProt P10828). The test is described as follows: qHTS assay for small molecule antagonists of thyroid hormone receptor beta signaling (AID 588547; active means well fitted inhibition curve with a large enough effect in the signal ratio, with a control signal flat, not every such curve was filed as active; the % refers to the signal ratio). As to conditions: TR-UAS-bla HEK293, beta-lactamase ratio, antagonist mode, 18 h. Put shortly: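 TR-UAS-bla GripTite HEK293 cells in 2% charcoal/dextran FBS medium; compounds 0.59 nM to 92 uM with T3 at 0.4nM final, 18 h at 37 C. Beta-lactamase read by CCF4 fluorescence (460/530 nm); Hill fits gave IC50 and efficacy.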

Test [13] in a line: qHTS assay for small molecule activators of the p53 signaling pathway (AID 651743; active means well fitted activation curve with a large enough effect in the signal ratio, not every such curve was filed as active; the % refers to the signal ratio; further: series mostly up to about 92 µM; % of control where 0% means no effect). The following applies: HCT-116 p53RE-bla, beta-lactamase FRET ratio, 16 h; activation: stronger effect = higher value. Put shortly:
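HCT-116 p53RE-bla, 4,000 cells/well; 5 h settle; cpd/DMSO 16 h, 37 C; LiveBLAzer B/G 2 h RT; fluorescence intensity.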

A short description of test [14]: qHTS assay for environmental chemicals that activate the Aryl hydrocarbon Receptor (AhR) signaling pathway (AID 651777; active means well fitted curve in the direction sought with a large enough effect; an effect the other way counts as inactive or inconclusive; further: % of control where 0% means no effect; nearly all actives have a fitted effect of over 15% in size). The following applies: 1A2-DRE human hepatoma cells, luciferase, 24 h; activation: stronger effect = higher value. The gist of the method: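 Following a 24 hr incubation with test chemicals at 37 C and 5% CO2, 1A2-DRE human hepatoma cells received One-Glo reagent; after 30 min at room temperature, luciferase output reflected CYP1A2 induction via AhR.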

For test [15], the target named is Peroxisome proliferator-activated receptor alpha (Homo sapiens) (UniProt Q07869). The test is described as follows: qHTS assay for small molecule agonists of the peroxisome proliferator-activated receptor alpha (PPARalpha) signaling pathway (AID 651778; active means well fitted curve in the direction sought with a large enough effect; an effect the other way counts as inactive or inconclusive; further: % of control where 0% means no effect). As to conditions: PathHunter PPARalpha complementation, chemiluminescence, 6 h; max response: stronger effect = higher value. The gist of the method:
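Enzyme-fragment complementation assay in which ligand-bound PPARalpha translocates and forms an active enzyme that generates chemiluminescence. Cells were plated overnight, exposed to compound for 6 hr at 37 C, and then given detection reagent for 60 min at room temperature.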

Test [16] in a line: qHTS assay for small molecule agonists of the antioxidant response element (ARE) signaling pathway measured by Nrf2-dependant transcriptional activity (AID 720636; active means well fitted curve in the direction sought with a large enough effect in the repeat runs; an effect the other way counts as inactive or inconclusive;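 further: HepG2 cells with an ARE-driven luciferase reporter; % of control where 0% means no effect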). The gist of the method: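 ONE-Glo luminescence, read 30 min after reagent addition at room temperature, reflected ARE reporter activity in HepG2 cells that had been incubated with compound for 16 hr at 37 C in 1% dialyzed FBS.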

A short description of test [17]: qHTS assay for small molecule agonists of the antioxidant response element (ARE) signaling pathway measured by Nrf2-dependant transcriptional activity - cell viability counter screen (AID 720653; active means well fitted curve in the direction sought with a large enough effect in the repeat runs; an effect the other way counts as inactive or inconclusive; further: on the % scale 0 is the no-effect control and ±100 the full control effect). As to conditions: ARE-bla HepG2 viability, CellTiter-Glo ATP luminescence, 16 h; max response: stronger effect = lower value. The gist of the method:
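ARE-bla HepG2 cells treated with compounds for 16 h at 37C; this counter screen measures viability as intracellular ATP by CellTiter-Glo luminescence after 30 min at room temperature.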

Test [18] in a line: qHTS assay for cell viability of HEK293 cells (AID 743288; active means well fitted curve in the direction sought with a large enough effect; an effect the other way counts as inactive or inconclusive; further: on the % scale 0 is the no-effect control and ±100 the full control effect; nearly all actives have a fitted effect of over 50% in size). The following applies: ATP luminescence (CellTiter-Glo), 18 h; max response: stronger effect = lower value. The gist of the method: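 HEK293 parental, 2,000 cells/well; ≥5 h pre-incubation 37 C; pintool compound addition; 18 h, 37 C; CellTiter-Glo 30 min RT; luminescence read.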
Test [19] can be described thus: qHTS assay for cell viability of the p53RE-bla HCT-116 cell line (AID 743292; active means well fitted curve in the direction sought with a large enough effect; an effect the other way counts as inactive or inconclusive; further: on the % scale 0 is the no-effect control and ±100 the full control effect; nearly all actives have a fitted effect of over 55% in size). The gist of the method:
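After plating at 4,000 cells per well and a 5 h rest at 37 C, HCT-116 cells carrying p53RE-bla received test chemicals in DMSO. Sixteen hours later at 37 C, CellTiter-Glo was added and luminescence recorded following 30 min at room temperature.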

Test [20] has as its target Peroxisome proliferator-activated receptor delta (Homo sapiens) (UniProt Q03181). The test is described as follows: qHTS assay for small molecule agonists of peroxisome proliferator-activated receptor delta signaling (AID 588534).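 Further: 0% = DMSO basal wells and 100% = positive control agonist at 10 µM.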 Put shortly:
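Cell-based beta-lactamase reporter assay run in agonist mode: cells seeded and incubated 5 hrs at 37 C, compounds added and incubated 18 hrs at 37 C. CCF4 dye fluorescence read after 2 hrs at RT; EC50 and efficacy from Hill fits.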

“And” between values parts separate entries of the source, which are not always exact repeats. Identical values can stand only once. Results filed as inconclusive are left out. The source made the active and inactive calls. Unless noted, the call rests on the fitted dose curve.

Sequence of Peroxisome proliferator-activated receptor alpha (Homo sapiens) (Q07869 whole entry, looked up, the tested form may be a part): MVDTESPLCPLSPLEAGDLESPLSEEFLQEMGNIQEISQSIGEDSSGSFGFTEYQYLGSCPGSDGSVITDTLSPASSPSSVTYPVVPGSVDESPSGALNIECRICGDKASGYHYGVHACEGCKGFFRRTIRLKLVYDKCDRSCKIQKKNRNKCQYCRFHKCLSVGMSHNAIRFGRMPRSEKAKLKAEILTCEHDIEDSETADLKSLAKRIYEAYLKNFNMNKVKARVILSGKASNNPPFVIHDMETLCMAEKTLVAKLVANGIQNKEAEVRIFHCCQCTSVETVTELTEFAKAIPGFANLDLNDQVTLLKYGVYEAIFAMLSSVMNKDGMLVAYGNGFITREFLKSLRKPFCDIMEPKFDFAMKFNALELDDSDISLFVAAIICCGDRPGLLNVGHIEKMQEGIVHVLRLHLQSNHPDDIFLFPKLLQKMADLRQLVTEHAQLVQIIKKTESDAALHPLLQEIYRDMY
Sequence of Thyroid hormone receptor beta (Homo sapiens) (P10828 whole entry, looked up): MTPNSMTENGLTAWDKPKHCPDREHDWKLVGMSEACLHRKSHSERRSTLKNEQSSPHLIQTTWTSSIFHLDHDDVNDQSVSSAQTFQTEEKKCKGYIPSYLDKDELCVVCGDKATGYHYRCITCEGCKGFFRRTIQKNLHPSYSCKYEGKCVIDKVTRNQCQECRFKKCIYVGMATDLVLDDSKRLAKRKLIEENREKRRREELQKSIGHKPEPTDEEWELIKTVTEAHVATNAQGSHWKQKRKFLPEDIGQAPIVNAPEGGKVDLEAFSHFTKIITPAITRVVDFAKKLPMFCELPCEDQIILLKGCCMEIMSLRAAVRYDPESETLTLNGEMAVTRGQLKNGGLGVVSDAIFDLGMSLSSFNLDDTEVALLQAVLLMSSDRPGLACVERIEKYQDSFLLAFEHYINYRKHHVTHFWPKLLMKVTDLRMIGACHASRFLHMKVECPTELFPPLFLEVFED
Sequence of Glucocorticoid receptor (Homo sapiens) (P04150 whole entry, looked up): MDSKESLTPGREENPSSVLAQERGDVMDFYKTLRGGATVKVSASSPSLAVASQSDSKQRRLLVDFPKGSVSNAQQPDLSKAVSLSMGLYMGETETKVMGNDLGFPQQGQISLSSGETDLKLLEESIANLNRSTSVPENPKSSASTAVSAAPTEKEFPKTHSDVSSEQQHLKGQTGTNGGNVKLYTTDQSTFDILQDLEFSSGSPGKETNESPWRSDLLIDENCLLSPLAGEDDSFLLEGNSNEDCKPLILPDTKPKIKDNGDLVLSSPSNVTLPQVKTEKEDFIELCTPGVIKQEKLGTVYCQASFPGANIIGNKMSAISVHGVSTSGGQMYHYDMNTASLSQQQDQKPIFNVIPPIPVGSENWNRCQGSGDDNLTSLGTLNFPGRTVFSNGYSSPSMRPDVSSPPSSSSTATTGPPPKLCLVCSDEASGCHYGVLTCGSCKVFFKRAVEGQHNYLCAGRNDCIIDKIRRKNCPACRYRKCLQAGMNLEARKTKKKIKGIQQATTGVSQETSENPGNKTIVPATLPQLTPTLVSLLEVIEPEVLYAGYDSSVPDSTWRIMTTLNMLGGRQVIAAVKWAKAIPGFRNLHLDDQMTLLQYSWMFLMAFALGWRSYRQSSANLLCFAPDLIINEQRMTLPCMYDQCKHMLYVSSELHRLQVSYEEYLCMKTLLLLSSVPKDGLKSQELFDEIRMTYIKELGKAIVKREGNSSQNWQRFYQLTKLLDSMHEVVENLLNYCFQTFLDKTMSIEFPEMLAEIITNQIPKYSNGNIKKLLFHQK
Sequence of Peroxisome proliferator-activated receptor delta (Homo sapiens) (Q03181 whole entry, looked up): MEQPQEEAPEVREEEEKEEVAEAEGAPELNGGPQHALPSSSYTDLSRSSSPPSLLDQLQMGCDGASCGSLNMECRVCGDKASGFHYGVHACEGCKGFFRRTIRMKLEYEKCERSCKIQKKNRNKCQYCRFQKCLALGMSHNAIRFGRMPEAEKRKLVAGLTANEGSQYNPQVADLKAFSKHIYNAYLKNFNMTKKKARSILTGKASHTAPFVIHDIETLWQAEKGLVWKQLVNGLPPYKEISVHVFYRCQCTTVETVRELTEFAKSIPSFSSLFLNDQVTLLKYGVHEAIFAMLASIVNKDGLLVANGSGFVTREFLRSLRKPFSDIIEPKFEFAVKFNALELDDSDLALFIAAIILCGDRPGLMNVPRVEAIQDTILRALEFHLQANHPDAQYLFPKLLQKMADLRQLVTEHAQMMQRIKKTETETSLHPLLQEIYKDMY

Regarding `COc1nc(C)nc(NC(=O)NS(=O)(=O)c2ccccc2CCC(F)(F)F)n1`, the Potency entry in test [1], in test [2], in test [3], in test [4], in test [5] and in test [6] was “inactive” each time. For the same compound, the Potency entry in [8], in [9], in test [16] and in [19] was “inactive” in each case. Further, the max response in test [7] is -27.4%; in test [10] it was -4.25%; in test [11], -8.68% (inactive); in [15] it was -1.05% (inactive); in [17], 3.55% (inactive); in test [18], 0.421% (inactive). For the same compound, in [12], the activity change % (negative = inhibition) was 9.28% (inactive). The activation in test [13] was 1.94% (inactive); in [14] it was 0.656% (inactive).

For `CCOP(=O)(SC(C)CC)SC(C)CC` (configuration not stated), the Potency result in test [1], in [2], in [3], in [4], in test [5] and in test [6] was “inactive” in each case. In addition, the Potency entry in test [8], in [9], in [16] and in [19] was “inactive” in each case. Also, the outcome in test [20] was inactive. Further, the max response in [7] is -25%; in test [10] it was -3.17%; in [11], -13.8% (inactive); in test [15], -1.1% (inactive); in test [17], -6.4% (inactive); in test [18] it was -14% (inactive). Further, in test [12], the activity change % (negative = inhibition) was -3.53% (inactive). Besides, the activation in test [14] is 0.937% (inactive).

In the case of `FC(F)(F)c1ccc(OCCCOc2c(Cl)cc(OCC=C(Cl)Cl)cc2Cl)nc1`, the Potency entry in test [1], in test [2], in [4], in test [6], in test [8] and in [9] was “inactive” in each case. For the same compound, the Potency result in test [19] is “inactive”. In test [20], the outcome was inactive. For the same compound, the max response in test [7] is 5.75%; in [10], -14.8%; in test [11], 3.21% (inactive); in test [17] it was -24.7% (inactive); in test [18] it was -6.52% (inactive). For the same compound, the activity change % (negative = inhibition) in test [12] is 2.93% (inactive). The activation is 2.67% (inactive) in [13] and -0.256% (inactive) in test [14].

`Cc1cc(Cl)ccc1OCC(=O)O`: the Potency result in [1], in test [2], in test [3], in test [4], in test [5] and in [6] was “inactive” throughout. Moreover, the Potency result in test [8], in [9], in [16] and in test [19] was “inactive” throughout. In addition, the max response in test [10] was -3.03% and 10.9%; in test [11] it was 3.77% (inactive) and -0.223% (inactive); in test [15], 0.459% (inactive) and -1.12% (inactive); in test [17] it was 17.3% (inactive) and -19.3% (inactive); in test [18], -1.7% (inactive) and -11.8% (inactive). The activity change % (negative = inhibition) in [12] is 22.2% (inactive) and -4.04% (inactive). Further, the activation was -6.22% (inactive) and 0.0507% (inactive) in [13]; 0.725% (inactive) and -1.61% (inactive) in [14].
